# A selection: hits, their analogues and other compounds. The true share with any hit is near 1.8%.
# PP5 inh = PP5 (human) phosphatase inhibition. P53041. 320,000 tested, 0.18% active. purified PP5c, OMFP substrate fluorescence. AID 1987. inhibition, % at 6.7 µM;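 active = inhibition above the campaign's mean inhibition across all tested compounds plus 3 SD, cut at about 9.5% in these data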;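 note: 0% = DMSO only and 100% = 100 µM cantharidin control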
# PME-1 inh = blocks human protein phosphatase methylesterase 1 | recombinant PME-1, FP-Rh probe fluorescence polarization | 320,000 tested, 0.53% active | inhibition, % at 5.9 µM | Q9Y570;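 active = inhibition above the campaign mean of all compounds plus 3 SD, cut at about 26% in these data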;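 note: competitive labeling of PME-1 active site by serine hydrolase directed probe; 0% = PME-1 with DMSO and 100% = wells lacking PME-1 enzyme; inhibitors block probe labeling so polarization falls and inhibition rises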
# Target sequence (Q9Y570 whole entry, looked up): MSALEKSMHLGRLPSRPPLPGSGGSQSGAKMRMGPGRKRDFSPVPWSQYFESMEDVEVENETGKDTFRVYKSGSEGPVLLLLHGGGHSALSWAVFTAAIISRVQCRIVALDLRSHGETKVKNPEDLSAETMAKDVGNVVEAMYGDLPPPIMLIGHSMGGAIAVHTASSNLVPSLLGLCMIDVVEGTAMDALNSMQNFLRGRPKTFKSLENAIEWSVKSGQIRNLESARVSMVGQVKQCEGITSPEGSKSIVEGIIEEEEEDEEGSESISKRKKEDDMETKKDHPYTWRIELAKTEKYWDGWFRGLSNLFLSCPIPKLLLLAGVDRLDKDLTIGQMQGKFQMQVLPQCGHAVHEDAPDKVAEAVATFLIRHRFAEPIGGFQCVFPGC
# PP1 inh = counter-screen for PP5 inhibitors: inhibitors of human PP1-alpha; 320,000 tested, 0.9% active; purified PP1alpha, OMFP fluorescence; inhibition, % at 6.7 µM; P62136; AID 2235;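 active = inhibition above the mean inhibition of all tested compounds plus 3 SD, computed separately for each screening campaign, cut at about 15% in these data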
# LYPLA2 inh = LYPLA2 (human) inhibition in PME1 counter-screen | 320,000 tested, 0.38% active | inhibition, % at 5.9 µM | O95372 | AID 2177 | recombinant LYPLA2, FP-Rh probe fluorescence polarization;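 active = inhibition above the screen-wide mean plus 3 SD, limit set per campaign, cut at about 26% in these data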;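 note: 0% = LYPLA2 with DMSO and 100% = wells lacking LYPLA2 enzyme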
# Target sequence (O95372 whole entry, looked up): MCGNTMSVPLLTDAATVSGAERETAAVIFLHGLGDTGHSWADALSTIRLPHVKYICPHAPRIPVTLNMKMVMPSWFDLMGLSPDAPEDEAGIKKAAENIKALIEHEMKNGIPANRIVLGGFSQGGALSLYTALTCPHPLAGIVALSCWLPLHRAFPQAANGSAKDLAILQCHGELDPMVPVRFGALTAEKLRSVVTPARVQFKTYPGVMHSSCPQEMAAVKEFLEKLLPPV
# Fam108B counter = counter-screen for RBBP9 inhibitors: inhibitors of mouse Fam108B. recombinant Fam108B, FP-Rh probe fluorescence polarization. inhibition, % at 9.51 µM. 300,000 tested, 0.33% active;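 active = inhibition above the screen mean inhibition plus 3 SD, computed separately per campaign, cut at about 18% in these data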;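 note: inhibitors lower polarization as less probe binds the enzyme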
# LYPLA1 counter = blocks human lysophospholipase 1, a PME1 counter-screen. O75608. recombinant LYPLA1, FP-Rh probe fluorescence polarization. inhibition, % at 5.9 µM. 320,000 tested, 0.16% active;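 active = inhibition above the mean of all tested compounds plus 3 SD, set per campaign, cut at about 14% in these data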;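 note: inhibitors block serine hydrolase probe labeling of LYPLA1 so polarization falls; 0% = enzyme with DMSO and 100% = wells lacking LYPLA1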
# PP5 inh confirm = PP5 (human) inhibition, confirmation. shares compounds with PP5 inh. Purified PP5, fluorogenic phosphatase substrate, fluorescence. inhibition, % at 6.7 µM. 460 tested, 22% active; in the data active = inhibition above about 9.5%
# PP1 counter 3x = inhibits human PP1 phosphatase in PP5 counter-screen | shares compounds with PP5 inh | PP1 enzyme, fluorescent phosphatase substrate | inhibition, % at 6.7 µM | 460 tested, 4% active | AID 2355; in the data active = inhibition above about 16%
# Numbers without * were called inactive; · = no result given.
SMILES,PP5 inh,PME-1 inh,PP1 inh,LYPLA2 inh,Fam108B counter,LYPLA1 counter,PP5 inh confirm,PP1 counter 3x
O=C1CCCC2=C1C1(O)C(=O)c3ccccc3C1(O)O2 (stereo unspecified),17*,-10,10,4,-2,4,45*,3
COC(=O)C1=C(C)NC(C)=C(C(=O)OC)C1c1cn(-c2ccccc2)nc1-c1ccco1,14*,-7,6,-1,-4,3,2,3
O=c1c2ccccc2nc2n1CCCCC2,3,-3,4,0,5,-2,·,·
CCc1cccc(C)c1NC(=O)C1C2CCC(O2)C1C(=O)O (stereo unspecified),12*,1,8,-5,-2,-1,7,6
CCC(=O)Nc1cccc(-n2nnnc2SCC(=O)c2ccc(C)c(C)c2)c1,13*,-23,0,-13,-8,-10,2,1
O=C1c2ccccc2C(=O)C12OC2c1cccc2ccccc12 (stereo unspecified),10*,3,0,4,1,-3,35*,17*
Cc1nn(-c2ccccc2)c2sc(C(=O)O)cc12,-1,0,-2,0,-3,4,·,·
O=C(NNc1ccc(C(F)(F)F)cc1[N+](=O)[O-])c1ccc(NS(=O)(=O)c2ccc(F)cc2)cc1,10*,9,9,12,5,-2,3,3
CN(Cc1ccccc1)/C(=N/O)c1cccc(Cl)c1,0,-2,1,-1,0,0,·,·
Cc1ccc(/C(O)=C2\C(=O)C(=O)N(C)C2c2ccc(Br)cc2)cc1 (stereo unspecified),10*,5,6,2,-3,-2,-7,-2
CCOC(=O)Cn1c(-c2ccccc2)nc2ccccc2c1=O,11*,-7,-4,0,-5,-3,-2,-2
COc1ccc(-n2nc(C(=O)NCC(=O)N3CCC(C)CC3)c3ccccc3c2=O)c(OC)c1,1,-5,1,7,1,-4,·,·
Cc1ccc(NC(=O)CNCc2cccs2)cc1Br,0,1,-1,2,5,1,·,·
COc1ccc(-c2cc(-c3ccccc3)c(C#N)c(S(C)=O)n2)cc1 (stereo unspecified),2,3,-1,0,-4,-7,·,·
COc1ccc(NC(=O)C2CC(=O)N(C)C(=Nc3ccc4c(c3)OCO4)S2)cc1 (stereo unspecified),12*,1,-3,12,-2,-3,-1,0
NC(=O)c1ccc(C(F)(F)F)n(Cc2c(Cl)cccc2Cl)c1=O,12*,-7,-2,5,-1,-1,6,8
CC1Sc2ccc(S(=O)(=O)N3CCC(C(=O)NCc4ccccc4)CC3)cc2NC1=O (stereo unspecified),0,14,0,1,8,0,·,·
O=[N+]([O-])c1ccc(N(c2ccccc2)c2ccccc2)cc1,9.9*,3,-2,4,6,-1,-2,-1
O=C1CN(c2nc(-c3cccnc3)nc3scc(-c4ccccc4)c23)CCN1,10*,-6,0,5,1,0,-1,1
CCOc1ccc(-c2[nH]ncc2Oc2cccc(OC)c2)c(O)c1,12*,3,10,-11,1,-10,4,4
Cc1ccc(NC(=O)CSc2nnnn2C2CCCC2)cc1S(=O)(=O)N1CCOCC1,5,2,5,-3,·,-2,·,·
O=C(c1ccc(OC2CCN(CCc3ccccc3)CC2)cc1)N1CCCC(CO)C1 (stereo unspecified),1,4,-7,19,3,2,·,·
COc1ccc(-c2nc(CSCC(=O)NC3CCN(Cc4ccccc4)CC3)c(C)o2)cc1OC,3,2,-2,-1,-1,-2,·,·
O=C(Nc1nnc(-c2cccnc2)o1)c1cccc(Cl)c1,-2,0,8,-2,0,-1,·,·
CC1=NN(c2ccccc2)C(=O)/C1=C\C=C1/N(C)c2ccccc2C1(C)C,10*,3,9,-5,-1,-5,9,7
SMILES,PP5 inh,PME-1 inh,PP1 inh,LYPLA2 inh,Fam108B counter,LYPLA1 counter,PP5 inh confirm,PP1 counter 3x
COC(=O)CCC(=O)OC1(C)C(=O)C2=CN(CC(C)C)C(c3ccc(OC)cc3)=CC2=C(Br)C1=O (stereo unspecified),15*,5,7,8,1,-2,31*,12
O=C(Nc1ccccc1)Nc1sccc1-c1nc2ccccc2s1,1,-14,-3,-23,12,-21,·,·
CC(C)Oc1ccc(C(=O)NCC(=O)N2CCN(S(=O)(=O)/C=C/c3ccccc3)CC2)cc1,2,1,-2,0,·,-2,·,·
COc1ccccc1Nc1nc(-c2sc(NC(=O)c3ccccc3)nc2C)cs1,2,1,0,-4,1,-2,·,·
O=C(NCCCCc1ccccc1)c1ccccc1F,12*,5,-1,6,-1,-3,-1,-2
Cc1cccc2c1-c1sc(C(=O)Nc3cccnc3)cc1CO2,3,-41,4,-19,-16,-16,·,·
O=C1C(=O)N(c2ccccc2)C(c2ccccc2[N+](=O)[O-])/C1=C(\O)c1ccccc1 (stereo unspecified),2,0,0,5,0,3,·,·
Cc1ccc(-c2c(C)sc(NC(=O)C3C4CCC(O4)C3C(=O)O)c2C(=O)OC(C)C)cc1 (stereo unspecified),13*,-2,9,-2,3,-4,-3,3
CCOc1cccc(NC(=O)/C(C#N)=C\c2cn(CC(=O)O)c3ccccc23)c1,2,-8,1,-2,-4,-2,·,·
COC(=O)c1c(NC(=O)C2C3CCC(O3)C2C(=O)O)sc2c1CCCCCC2 (stereo unspecified),12*,0,3,5,0,2,0,-1
COC(=O)CCC(=O)OC1(C)C(=O)C2=CN(C3CC3)C(c3ccc(OC)cc3)=CC2=C(Br)C1=O (stereo unspecified),11*,8,3,2,3,3,37*,12
CCSc1nnc(NC(=O)CSc2nc3c(c(=O)n2-c2ccccc2)SCC3)s1,12*,4,-4,6,2,3,-4,-2
CC(C)N(C(=O)COC(=O)c1ccc(O)cc1)C(C)C,-4,-1,-3,-3,0,-1,·,·
CCOc1ccc(N=C/C=C/c2ccccc2)c(O)c1,9.9*,58*,7,4,2,3,1,0
O=C1N/C(=N\S(=O)(=O)Cc2ccccc2)S/C1=C/c1cccc([N+](=O)[O-])c1,11*,-9,5,6,-1,4,-2,6
CN(C(=O)COC(=O)c1cccc(S(=O)(=O)N2CCCCC2)c1)C1CCS(=O)(=O)C1 (stereo unspecified),-1,-2,0,0,2,3,·,·

# Screening data: PubChem, The Scripps Research Institute Molecular Screening Center
